# From PubChem BioAssay (NCI)
# This is part of a sample that, as a whole, favours compounds with a hit. Of some 83,000 tested, about 20% had one in any assay.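 Assay: single dose, 48 h. Readout: percent growth (0 = no net growth; negative = cell death). Active: <10.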 Unmarked numbers belong to inactive results. The source made the active and inactive calls.
# Assays:
# Assay in all cases: NCI-60 one-dose screen, 48 h (100 = growth as untreated, 0 = no growth, -100 = all killed)
# NCI-H226 lung = details: 10 µM
# NCI-H322M lung = details: 10 µM
# HOP-62 NSCLC = details: 10 µM
# NCI-H522 lung = details: 10 µM
# A549/ATCC NSCLC = details: 10 µM
# COLO 205 colon = details: 10 µM
# DU-145 prostate = details: 10 µM
# K-562 leukemia = details: 10 µM
# SF-539 CNS = details: 10 µM
# M14 melanoma = details: 10 µM
# HCT-15 colon = details: 10 µM
# HT29 colon = details: 10 µM
# SNB-75 CNS = details: 10 µM
# U251 CNS = details: 10 µM
# PC-3 prostate = details: 10 µM
# LOX IMVI melanoma = details: 10 µM
# MOLT-4 leukemia = details: 10 µM
# RPMI-8226 leukemia = details: 10 µM
# SK-OV-3 ovarian = details: 10 µM
# MDA-MB-468 breast = details: 10 µM unless noted
SMILES,growth (NCI-H226 lung),growth (NCI-H322M lung) [%],growth (HOP-62 NSCLC),growth (NCI-H522 lung),growth (A549/ATCC NSCLC),growth (COLO 205 colon),growth (DU-145 prostate),growth (K-562 leukemia),growth (SF-539 CNS),growth (M14 melanoma),growth (HCT-15 colon),growth (HT29 colon),growth (SNB-75 CNS),growth (U251 CNS),growth (PC-3 prostate),growth (LOX IMVI melanoma),growth (MOLT-4 leukemia),growth (RPMI-8226 leukemia),growth (SK-OV-3 ovarian),growth (MDA-MB-468 breast)
COc1ccc2[nH]cc(-c3nc(N)nnc3-c3cn(C)c4ncc(Br)cc34)c2c1,8.48% (active),35,26.5%,-55.1% (active),17.7%,-73.9% (active),11.1%,3% (active),-3.25% (active),6.91% (active),12.3%,-27.1% (active),23.4%,5.39% (active),10.5%,20%,2.27% (active),-16% (active),10.7%,-8.06% (active)
CCOC(=O)C1=C(N)N(c2ccc(C)cc2)C2=C(C(=O)CC(C)(C)C2)C1c1ccccc1Br (stereo not given),84.9%,99,90.8%,67.5%,80.9%,62.7%,102%,50.6%,104%,83%,58.4%,62.5%,87.2%,80.7%,32.4%,88.8%,29.1%,35.5%,91.9%,77%
COc1cc(C2CC(c3ccccc3)=Nc3c(N)nc(N)nc3N2)ccc1Oc1nc(NCCO)nc(N2CCOCC2)n1 (stereo not given),92.5%,90.6,106%,97.7%,107%,112%,115%,91.3%,97.5%,104%,99.4%,112%,84.3%,98.1%,101%,107%,91.3%,104%,115%,88%
Cc1ccc(S(=O)(=O)N2CCN(S(=O)(=O)c3oc(-c4ccccc4)nc3C#N)CC2)cc1,69.2%,84.8,100%,64.1%,74.7%,92.3%,85.6%,66.1%,101%,84.8%,82.5%,80.2%,92.6%,84.4%,75%,8.41% (active),56.8%,74.7%,87.9%,66.2%
COc1ccc(-n2c(SCC(=O)NNS(=O)(=O)c3ccccc3)nc3ccc(Cl)cc3c2=O)cc1,91%,98.1,96.6%,86.5%,106%,120%,113%,99.5%,97.6%,104%,92%,114%,98.7%,101%,88.4%,87.2%,93.4%,99%,66.1%,102%
CC(C)(C)c1cc(/C=C2\S/C(=N/c3ncn[nH]3)NC2=O)cc(C(C)(C)C)c1O,5.38% (active),17,21.3%,-23.9% (active),15.4%,12.4%,32.3%,16.7%,18%,17.9%,11.5%,10.7%,19.3%,2.45% (active),12.2%,-7.75% (active),13.8%,8.38% (active),4.14% (active),9.25% (active)
O=C(CSc1nc2ccccc2c(=O)n1-c1ccc(Cl)cc1)Nc1ccc(-c2nc3ccccc3[nH]2)cc1,30.1%,37.5,5.56% (active),15.9%,-16.8% (active),-12% (active),-8.05% (active),2.71% (active),-29.4% (active),-36.6% (active),-7.08% (active),-38.9% (active),-39.1% (active),-61.4% (active),-54.2% (active),-88.2% (active),-7.88% (active),22.4%,94.2%,-41.7% (active)
COC(=O)CNC(=O)COc1c(OC)c(OC)cc2oc(-c3cccc(C(=O)Nc4ccc(Cl)cc4)c3)cc(=O)c12,-51.4% (active),76.6,-34.4% (active),64.9%,75.4%,31%,33.6%,50%,16%,7.29% (active),67.7%,58.4%,85.1%,11.7%,34.7%,-33.2% (active),88.6%,53.7%,82.2%,94.6%
